The sequences below were run against CXorf56 (assay: pooled miR-30 sensor sort-seq; sequence = guide strand). Conditions: shRNA.
For TTGCCCATGTCTTTGGTCCGTT, the sensor-assay potency score (higher = more potent) was -0.538.
For TTTCTCTAACTGGCAGTCCAGC, the sensor-assay potency score (higher = more potent) was -1.26.
In the case of ATATGAGTCAGCAACTTCCCTA, the sensor-assay potency score (higher = more potent) is reported as -0.79.
TACTGCTCCATCCACAATGAAG showed a sensor-assay potency score (higher = more potent) of -1.81.
Sequence TTCTGAGTATATATGTTCGTTT has a sensor-assay potency score (higher = more potent) of -0.865.

These sequences were tested against CYB5D1 in the same assay as above. Conditions: shRNA.
Work on TAGCGGTGTAGGATTTCCCATA yielded a sensor-assay potency score (higher = more potent) of -1.38.
Sequence TATTCCTGTGCCAATGACGTTA has a sensor-assay potency score (higher = more potent) of -0.429.
Sequence TTGAAGTACAGAAGTATTGCAG has a sensor-assay potency score (higher = more potent) of 0.794.
In the case of TACTGAGATAGTCAAATTCTTC, the sensor-assay potency score (higher = more potent) is reported as -1.34.
Work on TGAAGTACAGAAGTATTGCAGG yielded a sensor-assay potency score (higher = more potent) of -0.202.
For TACGTCTTGAGTCTACACGAGT, the sensor-assay potency score (higher = more potent) was -1.09.
TTAATGATGCGGATGCTCCGGG gave a sensor-assay potency score (higher = more potent) of -0.0268.
TACAGAAGTATTGCAGGTGTGT gave a sensor-assay potency score (higher = more potent) of 0.111.
For TACTTGATCTTCTTGTATCATT, the sensor-assay potency score (higher = more potent) was -1.02.
TTTGGATCAAACCAGTGGCTGA gave a sensor-assay potency score (higher = more potent) of -1.34.

Reference: the OligoGym collection
